The full ranking holds about 33,000 sequences; the median of “E-score (-0.5 to 0.5)” is about -0.0059, and the highest 2% start at about 0.26. For the sample, the highest values were picked, then their nearest neighbours and some sequences at random.
These sequences were tested against T1, Cin5 (UniProt P40917) (assay: PBM E-score (8-mer binding enrichment) (E-score (-0.5 to 0.5)); higher = stronger / more preferred TF binding). Details: protein concentration: 100 nM; construct: GST-full length.
T1 sequence: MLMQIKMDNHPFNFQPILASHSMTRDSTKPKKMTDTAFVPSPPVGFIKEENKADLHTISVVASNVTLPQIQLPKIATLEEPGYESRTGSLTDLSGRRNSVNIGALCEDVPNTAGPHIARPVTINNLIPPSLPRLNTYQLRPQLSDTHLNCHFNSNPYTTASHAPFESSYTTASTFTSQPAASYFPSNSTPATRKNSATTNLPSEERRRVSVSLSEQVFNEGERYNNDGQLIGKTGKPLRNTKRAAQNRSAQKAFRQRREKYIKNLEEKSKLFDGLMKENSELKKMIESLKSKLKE
Method: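 Universal 'all 10-mer' protein binding microarrays (Agilent AMADID 015681) probed with GST-tagged S. cerevisiae TFs (full-length or DBD) made by in vitro transcription/translation (PURExpress), about 100-200 nM. Bound TF was detected with fluorescent anti-GST. Each ungapped 8-mer (which stands for itself and its reverse complement) is scored by the PBM enrichment score (E-score), a modified Wilcoxon-Mann-Whitney statistic from -0.5 to +0.5, computed with the Universal PBM Analysis Suite. Scale: above 0.35 generally sequence-specific binding.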

Compared with AACGCCAA, GATTCTCC is lower in “PBM E-score” value: -0.0074 for the first, -0.134 for the second.

First: GTACTCTA
Second: TATTCGAA
The “PBM E-score” value of the first is lower: -0.0538 for the first, 0.0697 for the second.

Compared with CCCTATGA, CAATAGGC is lower in “PBM E-score” value: -0.066 for the first, -0.0915 for the second.

First: AGGAATAG
Second: GGCAAAAA
The “PBM E-score” value of the first is lower: 0.0234 for the first, 0.202 for the second.

First: ATTACTAC
Second: ATTACTAA
The “PBM E-score” value of the first is lower: 0.145 for the first, 0.334 for the second.

Going from ATTACTTA to CTTACTTA, the “PBM E-score” value falls from 0.411 to 0.25.

Compared with GTTACTAA, ATTACTGA is lower in “PBM E-score” value: 0.168 for the first, 0.108 for the second.

Compared with ATTACTAG, CTTACTAA is higher in “PBM E-score” value: 0.105 for the first, 0.313 for the second.

First: CTTACTAC
Second: AAGATGGA
The “PBM E-score” value of the first is higher: 0.202 for the first, 0.109 for the second.

Compared with CGAGTAGA, ATTTACGC is higher in “PBM E-score” value: -0.139 for the first, 0.0814 for the second.

Going from ATCCGTTC to ATCCGTTA, the “PBM E-score” value rises from 0.0322 to 0.29.

First: GTCCGTTA
Second: CGGGCTAA
The “PBM E-score” value of the first is higher: 0.12 for the first, -0.184 for the second.

Compared with CGGTACTC, CGTAGAGC is higher in “PBM E-score” value: -0.161 for the first, -0.0105 for the second.

First: AAAAACCA
Second: CAAGCGCA
The “PBM E-score” value of the first is lower: 0.0166 for the first, 0.323 for the second.

First: AAAGCGCA
Second: CAAGCGCC
The “PBM E-score” value of the first is higher: -0.0252 for the first, -0.291 for the second.

Compared with CAATTCCC, ATGATTAA is higher in “PBM E-score” value: 0.112 for the first, 0.256 for the second.

Going from CTGATTTC to ATGATTAG, the “PBM E-score” value rises from -0.00928 to 0.223.

Compared with ATGATTAC, CTGATTAA is lower in “PBM E-score” value: 0.362 for the first, 0.108 for the second.

Compared with CTGATTAC, GGGCTAGA is lower in “PBM E-score” value: 0.378 for the first, -0.149 for the second.

Compared with CAGGCAAC, AGTATGTG is higher in “PBM E-score” value: -0.0103 for the first, 0.14 for the second.

Going from CATATGTA to CTTATGTA, the “PBM E-score” value rises from 0.172 to 0.361.

First: ATTATGAA
Second: CTTATGCA
The “PBM E-score” value of the first is higher: 0.258 for the first, 0.106 for the second.

First: ACTATGTG
Second: GTTATGTA
The “PBM E-score” value of the first is lower: 0.0904 for the first, 0.276 for the second.

Going from GTTATGAA to CTTATGAA, the “PBM E-score” value falls from 0.159 to 0.0936.

First: ATTATGTG
Second: GTTATGCA
The “PBM E-score” value of the first is higher: 0.345 for the first, 0.0592 for the second.

Compared with GATATGTA, AGTGCTTA is higher in “PBM E-score” value: 0.189 for the first, 0.199 for the second.

Going from AGTGAACT to AGGCCACG, the “PBM E-score” value falls from 0.035 to -0.155.

First: GAGAAGAC
Second: CTACACCA
The “PBM E-score” value of the first is lower: -0.0329 for the first, -0.00077 for the second.

Compared with GGGACACC, CTAGTGAC is higher in “PBM E-score” value: -0.238 for the first, -0.0966 for the second.

Compared with GCTATGTA, ATTATGTC is higher in “PBM E-score” value: -0.0403 for the first, 0.27 for the second.

Going from ATTATGCG to ATTATGCC, the “PBM E-score” value falls from 0.338 to 0.15.

Compared with ATTATGCA, ACTATGTA is higher in “PBM E-score” value: 0.118 for the first, 0.202 for the second.

Going from ATTATGTA to CTTATGTC, the “PBM E-score” value falls from 0.42 to 0.219.

Compared with ACTATGTC, AGCCATCA is higher in “PBM E-score” value: -0.0438 for the first, 0.131 for the second.

First: AACGCGAT
Second: ACTTCGCC
The “PBM E-score” value of the first is higher: 0.0765 for the first, 0.0471 for the second.

Compared with CTACCCGA, CCACGGAC is lower in “PBM E-score” value: -0.0656 for the first, -0.237 for the second.

Compared with AGTTTCGC, ATAGGCCG is lower in “PBM E-score” value: 0.0693 for the first, -0.185 for the second.

First: ACCCTTAG
Second: GGACAGGA
The “PBM E-score” value of the first is higher: -0.101 for the first, -0.275 for the second.

Going from TATACTGA to GATACTGA, the “PBM E-score” value falls from 0.274 to 0.124.

First: AATACTGG
Second: ACTACTAT
The “PBM E-score” value of the first is lower: 0.129 for the first, 0.26 for the second.

First: CATACTGA
Second: ACTACTAA
The “PBM E-score” value of the first is lower: 0.155 for the first, 0.177 for the second.

Going from AATACTAT to AATACTGT, the “PBM E-score” value rises from 0.214 to 0.258.

First: ACTACTAC
Second: AGCTGTAG
The “PBM E-score” value of the first is lower: 0.00444 for the first, 0.139 for the second.

First: CAGATGAG
Second: CGTGTTGC
The “PBM E-score” value of the first is higher: 0.0638 for the first, -0.119 for the second.

First: AAAGTGAA
Second: GAAGTGAA
The “PBM E-score” value of the first is higher: 0.258 for the first, 0.202 for the second.

Compared with AAAGTGAT, ATACGCAA is higher in “PBM E-score” value: -0.00439 for the first, 0.217 for the second.

First: GTACGCAA
Second: TTACGCAA
The “PBM E-score” value of the first is lower: -0.0571 for the first, 0.306 for the second.

First: CAGCTCCC
Second: ACATGTTA
The “PBM E-score” value of the first is lower: -0.305 for the first, 0.126 for the second.

Going from AAACAAAA to ATACAACA, the “PBM E-score” value rises from 0.137 to 0.272.

Going from CTACAAAA to ATACAAAA, the “PBM E-score” value rises from 0.111 to 0.28.

First: ATACAACG
Second: GAACAAAA
The “PBM E-score” value of the first is lower: 0.174 for the first, 0.278 for the second.

Going from ATACAACC to GAACAAAC, the “PBM E-score” value rises from 0.0923 to 0.226.

Going from ATACAAAT to CCCCTCGA, the “PBM E-score” value falls from 0.22 to 0.0859.

Going from ACAGGCTA to CCCACAGC, the “PBM E-score” value falls from -0.0671 to -0.192.

First: TAAAATAA
Second: ATAAATAT
The “PBM E-score” value of the first is lower: 0.141 for the first, 0.226 for the second.

First: GTAAATAA
Second: CTAATAAA
The “PBM E-score” value of the first is higher: 0.189 for the first, 0.164 for the second.

First: ATAAATAG
Second: CTAAATAA
The “PBM E-score” value of the first is higher: 0.102 for the first, 0.0261 for the second.

First: CTAAATAC
Second: TTAATAAA
The “PBM E-score” value of the first is lower: 0.085 for the first, 0.287 for the second.

First: ATAATAAA
Second: ATAAATAA
The “PBM E-score” value of the first is lower: 0.24 for the first, 0.321 for the second.

First: TTAAATAA
Second: ATAAATAC
The “PBM E-score” value of the first is higher: 0.313 for the first, 0.279 for the second.

Compared with ATGTGGTG, CCTCGCAC is lower in “PBM E-score” value: 0.114 for the first, -0.0617 for the second.

Compared with CTTAGATC, CGGCATGA is higher in “PBM E-score” value: -0.0574 for the first, 0.123 for the second.

Going from GAATTCTC to ACCACGAT, the “PBM E-score” value rises from 0.0994 to 0.161.

First: AGCTACCT
Second: ATCACTGC
The “PBM E-score” value of the first is lower: -0.0535 for the first, 0.0947 for the second.

Going from CGTGTTGA to AACCCAAC, the “PBM E-score” value rises from -0.0277 to 0.17.

First: ACTTTACG
Second: GGGGCACC
The “PBM E-score” value of the first is higher: 0.119 for the first, -0.367 for the second.

Compared with GGGTCACC, ACGAATTA is higher in “PBM E-score” value: -0.297 for the first, 0.0396 for the second.

Going from CCGAATTA to GCGAATTA, the “PBM E-score” value rises from 0.0794 to 0.266.

Compared with GATGGTAC, AGGTAATG is higher in “PBM E-score” value: 0.0499 for the first, 0.124 for the second.

First: GGGTAATA
Second: CGGTAATC
The “PBM E-score” value of the first is higher: 0.122 for the first, -0.0552 for the second.

Going from AGGTAATA to CGGTAATA, the “PBM E-score” value falls from 0.296 to 0.181.

Going from AGGTAATC to CGGAGCTC, the “PBM E-score” value falls from 0.313 to -0.269.

Compared with ATTCTTGG, TGTAAACA is lower in “PBM E-score” value: 0.153 for the first, 0.0928 for the second.

First: CACCAGCG
Second: AATTAGAT
The “PBM E-score” value of the first is lower: -0.0689 for the first, 0.294 for the second.

Going from CTTTAGTA to CATTAGTA, the “PBM E-score” value rises from -0.00776 to 0.188.

Compared with GATTAGTA, AATTAGTG is lower in “PBM E-score” value: 0.254 for the first, 0.188 for the second.

Going from CATTAGTC to AATTAGAC, the “PBM E-score” value rises from 0.0189 to 0.0847.

First: ATTTAGTC
Second: ATTTAGTA
The “PBM E-score” value of the first is lower: 0.0988 for the first, 0.303 for the second.

Going from AATTAGAG to AATTAGTC, the “PBM E-score” value rises from 0.146 to 0.26.

Compared with AATTAGTA, AGCGTCAG is lower in “PBM E-score” value: 0.308 for the first, -0.124 for the second.

Going from AGCGAGCC to CACGAAGA, the “PBM E-score” value rises from -0.0601 to 0.132.

First: CGTTTCTA
Second: AGATAACT
The “PBM E-score” value of the first is lower: -0.00786 for the first, 0.159 for the second.

First: ATGCTACA
Second: ATCTAGAC
The “PBM E-score” value of the first is higher: -0.0162 for the first, -0.125 for the second.

Compared with ATATGATC, GTATGAGA is lower in “PBM E-score” value: 0.258 for the first, 0.144 for the second.

First: CTATGATA
Second: CTATGATC
The “PBM E-score” value of the first is higher: 0.116 for the first, -0.0495 for the second.

Compared with ATATGATG, ATTTGATC is lower in “PBM E-score” value: 0.158 for the first, 0.0618 for the second.

Going from GTATGATA to ACATGATA, the “PBM E-score” value falls from 0.275 to 0.187.
